Assays:
[1] = molecular target: T1, Serine/threonine-protein kinase TBK1 (Homo sapiens) (UniProt Q9UHD2); conditions: at 1 µM;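 also: values are mean inhibition of TBK1, screened as part of the GSK published kinase inhibitor set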
T1 sequence (whole entry): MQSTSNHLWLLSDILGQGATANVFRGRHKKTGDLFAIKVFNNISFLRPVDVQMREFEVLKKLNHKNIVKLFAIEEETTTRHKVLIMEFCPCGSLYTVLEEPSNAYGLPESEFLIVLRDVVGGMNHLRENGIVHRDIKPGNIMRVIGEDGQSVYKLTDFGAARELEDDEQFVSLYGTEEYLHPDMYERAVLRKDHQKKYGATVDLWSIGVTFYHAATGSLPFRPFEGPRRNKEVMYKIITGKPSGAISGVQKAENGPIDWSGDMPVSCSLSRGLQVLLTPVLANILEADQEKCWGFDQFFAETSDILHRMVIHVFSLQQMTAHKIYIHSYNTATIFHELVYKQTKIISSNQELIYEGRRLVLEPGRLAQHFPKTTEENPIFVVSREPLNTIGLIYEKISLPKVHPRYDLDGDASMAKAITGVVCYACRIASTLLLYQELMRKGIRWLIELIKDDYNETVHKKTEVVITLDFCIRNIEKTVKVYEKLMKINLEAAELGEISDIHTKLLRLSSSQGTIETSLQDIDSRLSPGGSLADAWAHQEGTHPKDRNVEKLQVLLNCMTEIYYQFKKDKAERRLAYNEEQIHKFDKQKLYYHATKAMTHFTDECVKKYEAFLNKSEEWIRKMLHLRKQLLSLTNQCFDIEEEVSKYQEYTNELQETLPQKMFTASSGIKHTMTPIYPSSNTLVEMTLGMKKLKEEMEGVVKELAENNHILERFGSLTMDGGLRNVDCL

[2] = molecular target: T2, Testis-specific serine/threonine-protein kinase 1 (Homo sapiens) (UniProt Q9BXA7); conditions: at 0.1 µM
T2 sequence (whole entry): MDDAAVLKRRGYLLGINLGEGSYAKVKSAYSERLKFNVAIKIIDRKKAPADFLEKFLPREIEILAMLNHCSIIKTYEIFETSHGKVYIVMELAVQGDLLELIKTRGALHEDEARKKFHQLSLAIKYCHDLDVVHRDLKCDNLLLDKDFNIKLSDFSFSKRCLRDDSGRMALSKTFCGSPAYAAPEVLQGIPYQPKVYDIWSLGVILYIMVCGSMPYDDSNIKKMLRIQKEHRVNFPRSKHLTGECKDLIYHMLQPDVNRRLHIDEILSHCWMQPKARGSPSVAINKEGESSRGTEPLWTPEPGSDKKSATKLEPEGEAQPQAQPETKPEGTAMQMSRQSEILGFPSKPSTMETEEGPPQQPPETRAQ

[3] = molecular target: T2, Testis-specific serine/threonine-protein kinase 1 (Homo sapiens); conditions: at 1 µM
[4] = molecular target: T3, Testis-specific serine/threonine-protein kinase 2 (Homo sapiens) (UniProt Q96PF2); conditions: at 0.1 µM
T3 sequence (whole entry): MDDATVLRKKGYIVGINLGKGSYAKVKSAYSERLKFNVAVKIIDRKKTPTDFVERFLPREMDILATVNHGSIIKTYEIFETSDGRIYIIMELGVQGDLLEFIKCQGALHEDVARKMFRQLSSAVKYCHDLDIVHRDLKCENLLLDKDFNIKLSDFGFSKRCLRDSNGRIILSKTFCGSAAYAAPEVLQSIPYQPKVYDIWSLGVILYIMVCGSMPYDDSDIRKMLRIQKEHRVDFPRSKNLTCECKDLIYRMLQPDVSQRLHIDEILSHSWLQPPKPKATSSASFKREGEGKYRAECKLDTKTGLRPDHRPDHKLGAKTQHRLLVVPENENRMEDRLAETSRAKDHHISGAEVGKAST

[5] = molecular target: T3, Testis-specific serine/threonine-protein kinase 2 (Homo sapiens); conditions: at 1 µM
[6] = molecular target: Casein kinase I isoform alpha (Homo sapiens) (UniProt P48729); conditions: at 0.1 µM
[7] = molecular target: Casein kinase I isoform alpha (Homo sapiens) (UniProt P48729); conditions: at 1 µM
[8] = molecular target: Casein kinase I isoform gamma-1 (Homo sapiens) (UniProt Q9HCP0); conditions: at 0.1 µM
[9] = molecular target: Casein kinase I isoform gamma-1 (Homo sapiens) (UniProt Q9HCP0); conditions: at 1 µM
[10] = molecular target: Casein kinase I isoform gamma-2 (Homo sapiens) (UniProt P78368); conditions: at 0.1 µM;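 also: values are mean inhibition figures reported as part of the GSK PKIS dataset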
Casein kinase I isoform gamma-2 (Homo sapiens), sequence (P78368 whole entry, looked up, canonical isoform): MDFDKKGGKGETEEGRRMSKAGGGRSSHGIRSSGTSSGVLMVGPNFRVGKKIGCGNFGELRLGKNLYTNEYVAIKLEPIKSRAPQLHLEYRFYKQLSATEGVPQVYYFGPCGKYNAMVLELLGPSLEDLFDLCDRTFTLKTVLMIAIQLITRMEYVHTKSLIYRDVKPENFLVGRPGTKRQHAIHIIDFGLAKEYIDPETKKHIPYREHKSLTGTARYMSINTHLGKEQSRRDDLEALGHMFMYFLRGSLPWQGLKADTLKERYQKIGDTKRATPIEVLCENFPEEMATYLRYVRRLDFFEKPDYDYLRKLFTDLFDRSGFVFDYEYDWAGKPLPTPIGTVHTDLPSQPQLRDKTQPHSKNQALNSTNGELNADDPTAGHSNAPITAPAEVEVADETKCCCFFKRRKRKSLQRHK

Casein kinase I isoform gamma-1 (Homo sapiens), sequence (Q9HCP0 whole entry, looked up, canonical isoform): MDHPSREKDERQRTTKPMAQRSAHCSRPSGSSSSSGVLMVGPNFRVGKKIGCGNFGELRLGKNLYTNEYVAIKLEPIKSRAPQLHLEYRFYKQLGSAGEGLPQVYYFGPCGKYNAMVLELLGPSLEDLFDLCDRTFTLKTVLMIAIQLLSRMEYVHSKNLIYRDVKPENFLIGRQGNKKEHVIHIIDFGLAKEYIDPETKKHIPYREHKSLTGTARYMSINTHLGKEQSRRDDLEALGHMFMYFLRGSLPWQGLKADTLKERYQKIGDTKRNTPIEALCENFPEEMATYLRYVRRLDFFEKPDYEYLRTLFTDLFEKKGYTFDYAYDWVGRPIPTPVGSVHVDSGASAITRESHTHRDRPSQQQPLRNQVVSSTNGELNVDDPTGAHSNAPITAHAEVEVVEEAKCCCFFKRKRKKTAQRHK
Casein kinase I isoform alpha (Homo sapiens), sequence (P48729 2-337 limits assumed): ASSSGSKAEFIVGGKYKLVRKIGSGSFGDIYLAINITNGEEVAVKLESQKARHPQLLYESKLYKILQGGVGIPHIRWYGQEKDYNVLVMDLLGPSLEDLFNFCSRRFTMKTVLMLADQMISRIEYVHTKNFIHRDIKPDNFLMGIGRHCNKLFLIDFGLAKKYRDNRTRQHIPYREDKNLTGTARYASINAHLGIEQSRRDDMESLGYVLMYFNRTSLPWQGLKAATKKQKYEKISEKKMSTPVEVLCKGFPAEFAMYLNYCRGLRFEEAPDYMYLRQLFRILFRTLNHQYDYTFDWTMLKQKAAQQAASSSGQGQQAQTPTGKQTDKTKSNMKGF

| Structure (SMILES) | inhibition [1] | inhibition [2] | inhibition [3] | inhibition [4] | inhibition [5] | inhibition [6] | inhibition [7] | inhibition [8] | inhibition [9] | inhibition [10] |
| --- | --- | --- | --- | --- | --- | --- | --- | --- | --- | --- |
| CCCN(CCS(C)(=O)=O)Cc1ccc(-c2ccc3ncnc(Nc4ccc(OCc5cccc(F)c5)c(Cl)c4)c3c2)o1 | 5.16% | 2.58% | 1.44% | 0.97% | 0.36% | 1.49% | 3.77% | 1.24% | 1.53% | 0.76% |
| COC(=O)Nc1nc2ccc(Oc3ccc(NC(=O)Nc4cccc(Cl)c4)cc3)cc2[nH]1 | -2.2% | 2.29% | 0.67% | -0.06% | -0.21% | 0.11% | 0.94% | 0.68% | 1.34% | 0.75% |
| COC(=O)Nc1nc2ccc(S(=O)(=O)c3ccc(NC(=O)Nc4cc(C(F)(F)F)ccc4F)cc3)cc2[nH]1 | 3.98% | 2.57% | 0.57% | 0.12% | -0.82% | 2.65% | 5.12% | 2.34% | 2.83% | 1.08% |
| COc1cc2ncn(-c3cc(OCc4ccccc4C(F)(F)F)c(C(=O)N(C)C)s3)c2cc1OC | 0.81% | 1.76% | 1.34% | 0.13% | 0.32% | 0.11% | 0.76% | -0.13% | 0.81% | 0.13% |
| COc1cc(N2CCN(C(C)C)CC2)ccc1Nc1nc(Nc2ccc(F)cc2C(N)=O)c2cc[nH]c2n1 | 6.76% | 82.8% | 95.4% | 58.6% | 90.8% | 12.4% | 58.3% | 9.86% | 42.2% | 7.97% |
| CCN1CCC(CC(=O)Nc2n[nH]c3nnc(-c4cccc(F)c4F)cc23)CC1 | 4.19% | 2.14% | 1.72% | 3.15% | 1.74% | 0.5% | -1.29% | 0.85% | 2.08% | -0.21% |
| COc1cc(Nc2nccc(Nc3ccc4c(C)n[nH]c4c3)n2)cc(OC)c1OC | 26.3% | 1.79% | 12.6% | -0.93% | -0.95% | 0.44% | 0.47% | 2.35% | 1.23% | -0.28% |
| Cc1cccc(Nc2ncc(-c3ccccc3)o2)c1 | 7.09% | 2.67% | 4.49% | 0.72% | 1.53% | 3.35% | 9.63% | 2.09% | 4.93% | 1.92% |
| COc1cccc(-n2ncc3c(N/N=C/c4ccc(F)cc4)ncnc32)c1 | 6.85% | 3.31% | 5.3% | 4.45% | 2.25% | 4.03% | 4.98% | 3.78% | 4.75% | 3.98% |
| c1ccc(-c2nc3n(c2-c2ccc4c(c2)OCO4)CCC3)nc1 | 2.71% | 0.83% | -0.01% | 0.79% | 0.57% | 22.2% | 60.1% | 1.06% | 2.79% | 1.64% |
| Nc1ncc(-c2cccc(S(N)(=O)=O)c2)c2scc(-c3ccc(F)c(Cl)c3)c12 | 3.47% | 3.24% | 4.96% | 2.48% | 2.51% | 6.19% | 36.5% | 2.96% | 4.15% | 2.73% |
| COc1ccc2c(-c3ccnc(Nc4cccc(OC(F)(F)F)c4)n3)cnn2n1 | 31.6% | 3.88% | 7% | 3.39% | 2.18% | 2.85% | 9.17% | 3.59% | 6.06% | 3.21% |
| CC(=O)NCc1cccc(C#Cc2cncnc2Nc2ccc(OCc3cccc(F)c3)c(Cl)c2)c1 | 4.8% | 1.79% | 2.15% | 0.5% | 1.59% | -1.4% | -0.4% | 0.6% | 0.01% | -0.69% |
| COc1cc2c(cc1Nc1nc(Nc3ccsc3C(N)=O)c3cc[nH]c3n1)N(C(=O)CN(C)C)CCC2(C)C | 50.7% | 94.6% | 96.3% | 87.4% | 94.6% | 4.27% | 14.9% | 6.43% | 21.1% | 3.76% |

— ChEMBL document CHEMBL1961873, “Compounds: GSK PKIS; Assays: Nanosyn kinase panel” (2012)
